Shown is part of a subset that was picked to be rich in hits.
hDAT+cocaine – human DAT dopamine uptake with cocaine, either direction; Q01959; LLC-PK1 hDAT cells, [14C]-dopamine uptake with cocaine IC80; actives deviate in either direction; B-score at 10 µM; hit rate 1.3% among 110,000;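 active means Z score or B-score, a plate-position-corrected score, falls beyond the plate's 99.7% confidence bounds, in either direction; inactive means both scores lie inside the 99.7% bounds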;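 further: scored against the spread of the other compound wells on the same plate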
Target sequence (Q01959 whole entry, looked up): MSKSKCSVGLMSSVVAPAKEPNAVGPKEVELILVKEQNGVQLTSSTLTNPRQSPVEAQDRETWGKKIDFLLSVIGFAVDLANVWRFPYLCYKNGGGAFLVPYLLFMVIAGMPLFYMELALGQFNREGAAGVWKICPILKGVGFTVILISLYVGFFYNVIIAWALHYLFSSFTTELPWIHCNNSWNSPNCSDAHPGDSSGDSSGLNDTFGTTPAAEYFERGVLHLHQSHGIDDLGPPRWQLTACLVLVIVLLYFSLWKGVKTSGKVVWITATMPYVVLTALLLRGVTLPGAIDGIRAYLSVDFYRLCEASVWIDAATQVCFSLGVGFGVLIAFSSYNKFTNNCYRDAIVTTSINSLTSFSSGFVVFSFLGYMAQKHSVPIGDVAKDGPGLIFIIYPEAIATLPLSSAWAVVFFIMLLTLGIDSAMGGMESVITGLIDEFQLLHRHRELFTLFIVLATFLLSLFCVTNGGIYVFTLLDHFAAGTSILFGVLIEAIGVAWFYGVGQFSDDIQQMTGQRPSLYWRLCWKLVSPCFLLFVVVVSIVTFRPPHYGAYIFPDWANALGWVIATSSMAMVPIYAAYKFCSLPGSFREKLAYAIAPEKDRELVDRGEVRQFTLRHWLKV
ROCK2 inh – ROCK2 (human) kinase inhibition; O75116; purified ROCK2, Kinase-Glo ATP depletion luminescence; inhibition, % at 6 µM; hit rate 0.35% among 60,000; AID 604;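 active means inhibition above the screen-wide mean inhibition plus 3 SD, cut at about 18% in these data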;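 further: plate controls were DMSO wells for no effect and Y-27632 control wells after no-enzyme background subtraction for full effect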
D1 allo mod – allosteric modulators of human D1 dopamine receptor | P21728 | HEK293 D1, CRE-luciferase, dopamine EC30 potentiation; actives deviate in either direction | B-score at 10 µM | hit rate 5.9% among 58,000 | AID 641;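 active means luminescence count or its row- and column-corrected plate score outside the 99.7% band of the plate's sample wells, on either side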
PKA inh – blocks human protein kinase A activity | PKA Kemptide phosphorylation, Kinase-Glo ATP luminescence | inhibition, % at 6 µM | hit rate 0.1% among 65,000;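 active means inhibition above the screen-wide mean inhibition plus 3 SD, cut at about 21% in these data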
JNK3 blocker – JNK3 (human) kinase inhibition; P53779; purified JNK3 kinase activity, HTS; inhibition, % at 8 µM; hit rate 0.61% among 60,000; in the data active means inhibition above about 17%;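 further: 0% = DMSO and 100% = reference inhibitor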
D1 PAM confirm – D1 receptor (human) allosteric modulation, confirmed | shares compounds with D1 allo mod | HEK293 D1 CRE-luciferase, dopamine EC30 potentiation; stronger effect = higher value | luminescence at 10 µM | hit rate 88% among 2,200 | AID 642;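 active means luminescence in either of two replicates above the same-plate mean plus 3 SD of the low-dose dopamine control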
D1 no dopamine – secondary test of D1 modulators: activity without dopamine; HEK293 D1 CRE-luciferase, luminescence, no dopamine; stronger effect = higher value; shares compounds with D1 allo mod; hit rate 0.8% among 1,900; luminescence at 10 µM; in the data active means luminescence above about 3900
Isoprot counter – alters isoproterenol CRE-luciferase response in HEK293 cells | shares compounds with D1 allo mod | HEK293 D1 CRE-luciferase, isoproterenol EC30 counter-screen | calls only at 10 µM | hit rate 63% among 2,200 | AID 647;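 active means luminescence in either replicate above plate mean of wells with a partly effective reference agonist dose plus 3 SD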;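 further: isoproterenol raises cAMP through native beta-adrenoceptor Gs so signal bypasses D1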
Starred values were filed as active, the others as inactive.

Screening O=C1N[C@@H](Cc2ccccc2)C(=O)N2[C@@H]1C[C@]1(Br)c3ccccc3N(S(=O)(=O)c3ccccc3)[C@H]21 returned hDAT+cocaine -0.378.
For Cc1cc(C)nc(N/N=C/C(Cl)=C/c2ccccc2)n1 the results were hDAT+cocaine -0.0217.
`CCNC(=O)N1CCOCC1` gave hDAT+cocaine -0.974.
`CN1CCN(C(=O)c2cc3nc(-c4ccccc4)cc(C(F)(F)F)n3n2)CC1` gave hDAT+cocaine 0.401, ROCK2 inh 7.3, D1 allo mod -0.0996, PKA inh 8.9 and JNK3 blocker -7.9.
Screening COC(=O)c1cc2sccc2n1CC(=O)N1CCCc2ccccc21 returned hDAT+cocaine -0.556, ROCK2 inh -6.8, D1 allo mod 2.51, PKA inh -2.9 and JNK3 blocker -13.1.
`Cc1nc2c3ccccc3n(CC#N)c(=O)n2n1` gave hDAT+cocaine -1.27, ROCK2 inh 5.3, D1 allo mod 4.69*, PKA inh 3.1, JNK3 blocker 8.7, D1 PAM confirm 8580* and Isoprot counter active.
CCCCSc1nc(CCC)cc(=O)[nH]1 was read as hDAT+cocaine -0.13, D1 allo mod 5.25*, D1 PAM confirm 15600*, D1 no dopamine 1616 and Isoprot counter active.
Screening Cc1ccc2c(c1)-c1cc(C)nn1C(c1ccc3c(c1)OCO3)N2 (configuration not stated) returned ROCK2 inh 0.5, D1 allo mod 5.33*, PKA inh -0.6, JNK3 blocker -4.2, D1 PAM confirm 12540*, D1 no dopamine 1584 and Isoprot counter active.
`COC(=O)c1cc2sc(Cl)cc2n1CC(=O)N1CCCc2ccccc21` gave hDAT+cocaine -1.06, ROCK2 inh 4.7, D1 allo mod 5.45*, PKA inh 5.8, JNK3 blocker 1.5, D1 PAM confirm 9576*, D1 no dopamine 1504 and Isoprot counter inactive.
For COc1cc2c(cc1OC)-c1cc(NC3CCCC3)nc(=O)n1CC2 the results were hDAT+cocaine 0.648, ROCK2 inh 2.0, D1 allo mod 8.48*, PKA inh -4.2, JNK3 blocker -2.5, D1 PAM confirm 14200*, D1 no dopamine 1764 and Isoprot counter active.
`COc1ccc(-c2noc(CCN3C(=O)c4ccccc4C3=O)n2)cc1OC` gave hDAT+cocaine 0.124, ROCK2 inh 5.9, D1 allo mod 2.61*, PKA inh 2.7, JNK3 blocker 1.3, D1 PAM confirm 17536*, D1 no dopamine 1456 and Isoprot counter inactive.
Screening FC(F)(F)c1nnc2sc(-c3ccncc3)nn12 returned hDAT+cocaine -0.921, ROCK2 inh 0.2, D1 allo mod 0.232, PKA inh 2.1 and JNK3 blocker 2.0.
Cc1ccc(CN2[C@@H](CC(C)C)COCCS2(=O)=O)cc1 was read as hDAT+cocaine 0.631.
For CC1(C)Cc2c(c(-c3ccccc3)[nH]c(=O)c2C#N)CO1 the results were hDAT+cocaine -0.968, ROCK2 inh 2.0, D1 allo mod 7.2*, PKA inh -0.5, JNK3 blocker -1.2, D1 PAM confirm 17304*, D1 no dopamine 1772 and Isoprot counter active.
CSc1ccc(C2C(C#N)=C(N)N(c3ccccc3)C3=C2C(=O)CCC3)cc1 (configuration not stated) was read as hDAT+cocaine -0.0343, D1 allo mod 2.58*, PKA inh 6.3, D1 PAM confirm 10676*, D1 no dopamine 1648 and Isoprot counter inactive.
`O=C(c1ccccc1)c1coc2ccc(O)c(CN3CCOCC3)c12` gave hDAT+cocaine 1.83, ROCK2 inh 3.9, D1 allo mod 7.59*, PKA inh 10.4, JNK3 blocker 8.5, D1 PAM confirm 13536*, D1 no dopamine 1636 and Isoprot counter active.
Screening COc1ccc(-c2cc(C(=O)NCc3cccnc3)no2)cc1 returned hDAT+cocaine 1.04, ROCK2 inh -0.1, D1 allo mod -1.44, PKA inh -2.4 and JNK3 blocker 1.1.
For O=C1c2ccccc2C(=O)N1CCCc1nc2ccccc2c(=O)n1-c1cccnc1 the results were hDAT+cocaine 0.201, ROCK2 inh 3.6, D1 allo mod 0.0905, PKA inh -2.1 and JNK3 blocker 6.0.
CNc1nc(C)nc(-n2nc(C)cc2C)n1 was read as hDAT+cocaine -0.781, ROCK2 inh 2.8, D1 allo mod 0.899, PKA inh 4.4 and JNK3 blocker -3.1.
`COCCNC(=O)CN1C(=O)CSc2cc(S(=O)(=O)N3CCCCCC3)ccc21` gave hDAT+cocaine -0.0983, ROCK2 inh 5.2, PKA inh 9.8 and JNK3 blocker -1.2.
Cc1csc2c(C#N)c(=O)c3c(n12)CCC3 was read as hDAT+cocaine -0.804, ROCK2 inh 4.0, D1 allo mod 4.44*, PKA inh 9.4, JNK3 blocker 9.8, D1 PAM confirm 6564*, D1 no dopamine 1476 and Isoprot counter inactive.
COc1ccc(C(=O)NC(=S)N2CCCCC2)cc1 was read as hDAT+cocaine 1.7.
Screening Cc1cc(C)n(-c2nc(C)nc(NCc3ccccc3)n2)n1 returned hDAT+cocaine 0.541, D1 allo mod 6.72*, D1 PAM confirm 14476*, D1 no dopamine 1636 and Isoprot counter active.
For O=C(O)c1cn(-c2ccccc2)nc1-c1ccncc1 the results were hDAT+cocaine 0.0787, ROCK2 inh 0.3, PKA inh 7.2 and JNK3 blocker 0.4.
For CCC/C=C(\CCC)C(NC(=O)c1ccc(C(=O)OC)cc1)c1ccc(C(=O)OC)cc1 (configuration not stated) the results were hDAT+cocaine 0.604.
`N#CCc1c(C#N)c(N)nc(N2CCN(S(=O)(=O)c3ccccc3)CC2)c1C#N` gave hDAT+cocaine -0.331, ROCK2 inh 9.5, D1 allo mod 5.49*, PKA inh 15.8, JNK3 blocker -0.4, D1 PAM confirm 11684*, D1 no dopamine 1432 and Isoprot counter active.
Screening CCn1c2ccccc2c2nnc(SCC(=O)NCCOC)nc21 returned hDAT+cocaine -0.134, ROCK2 inh 5.0, D1 allo mod 0.977, PKA inh 5.5 and JNK3 blocker 2.5.
For Cc1cc2n(n1)C(c1ccccc1)Nc1ccccc1-2 (configuration not stated) the results were hDAT+cocaine -0.021, ROCK2 inh -2.9, D1 allo mod 13.9*, PKA inh -3.2, JNK3 blocker -0.7, D1 PAM confirm 14996*, D1 no dopamine 1724 and Isoprot counter active.
Screening CCOc1cc(-c2noc(CCC(=O)Nc3cccnc3)n2)ccc1OC returned hDAT+cocaine 1.3, ROCK2 inh 0.8, D1 allo mod 18.1*, PKA inh 0.6, JNK3 blocker -4.3, D1 PAM confirm 17716*, D1 no dopamine 1472 and Isoprot counter active.

Screening data as filed in PubChem.
